Source: PubChem BioAssay (NCI)
“And” between values parts separate entries of the source, which are not always exact repeats. Equal values may be shown once. The panel holds about 83,000 compounds, 20% with a hit somewhere; the sample as a whole holds those more often.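 Each cell line was grown in a 96-well plate and treated with one concentration of compound for 48 hours. Values below 10 were considered active.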 Values without a mark were called inactive. The source made the active and inactive calls.

Tested on: SW-620 colon
Assay: NCI-60 one-dose screen, 48 h (100 = growth as untreated, 0 = no growth, -100 = all killed)
Settings: 10 µM
Protocol: Growth inhibition of the SW-620 human tumor cell line is measured as a screen for anti-cancer activity. Cells are grown in 96 well plates and exposed to the test compound for 48 hours. Compounds are tested at a single concentration, which is 10^-5 M for most compounds. The reported endpoint is percent growth (GI% or GIPRCNT), where numbers from 0 - 100% represent growth inhibition, and numbers from -100% - 0 represent cell death. For example, a value of 40 represents 60% growth inhibition. A value of 0 means no net growth occurred over the course of the experiment. A value of -40 indicates 40% of cells at the beginning of the experiment died by the end of the experiment. A value of -100 means all cells are dead at the end of the experiment.
NCI-60 Human Tumor Cell Lines Screen was performed using the standard one-dose NCI protocol, which is described in more detail at https://dtp.cancer.gov/discovery_development/nci-60/default.htm.
Compounds with GIPRCNT values below 10 were considered active. Activity score was based on GIPRCNT using the following formula: […]
Score is 0 for GIPRCNT values of 100 or above, 50 for GIPRCNT values of 0, and 100 for GIPRCNT values of -100.

| Structure (SMILES) | growth |
| --- | --- |
| O=C(O)CCCc1ccc(N(CCCl)CCCl)cc1 | 86.5% and 82.8% |

Same assay, conditions: 10 µM unless noted

| Structure (SMILES) | growth |
| --- | --- |
| COc1ccc(CN)cc1OC | 111% and 99.5% |
| N#CC(C#N)=Cc1cccc(F)c1 | 109% |
| C=C[Se]CC(=O)/C=C/c1ccccc1 | 87.9% |
| CCOC(=O)c1ccccc1C(=O)OCC | 102% |
| Cc1cc[n+](CCc2ccccc2)cc1 | 101% and 117% |
| N#CC(C#N)=C(C#N)C#N | 104% |
| N#CCC(=O)c1ccccc1 | 97.6% |
| Cc1c(C)c(N)c(C)c(C)c1N | 51.8% |
| COc1ccc2c(c1)C1(C)CCN(C)CC(C1)C2O (stereo not given) | 101% |
| CO[C@@H]([CH2][Hg][O]C(=O)c1ccccc1)[C@@H]([CH2][Hg][O]C(=O)c1ccccc1)OC | 66.1% |
| Cc1nc2ccccc2c(=O)n1-c1ccccc1F | 105% |
| O=C(NCCCN1CC1)Nc1cccc2ccccc12 | 99% and 89.6% |
| O=P(O)(Nc1ccccc1)Nc1ccccc1 | 86.2% |
| O=S(=O)(F)c1cccc(Cl)c1C[P+](c1ccccc1)(c1ccccc1)c1ccccc1 | 100% |
| CC1(C)N(Nc2ccccc2)C(=O)C2CCCN21 (stereo not given) | 62.5% |
| COc1ccn(C)c(=O)c1C#N | 94.1% |
| S=P(SP(=S)(c1ccccc1)c1ccccc1)(c1ccccc1)c1ccccc1 | 99.3% |
| C[C@]12CCc3sc(Nc4ccc(F)cc4)nc3C1=CC[C@@H]1[C@@H]2CC[C@]2(C)C(=O)CC[C@@H]12 | 35.4% |
| CC[C@H](C)[C@H](NC(=O)CN(C)C)C(=O)N(C)[C@H](C[C@@H](OC(C)=O)c1nc(C(=O)NC23C4C5C2C2C3C4C52C(=O)OC)cs1)C(C)C (stereo not given in full) | 25.9% |

| Structure (SMILES) | growth |
| --- | --- |
| O=[N+]([O-])c1cc(Br)c(O)c(Br)c1 | 108% |
| C[C@]12CCC3[C@@H](C[C@@H]4SC(Nc5ccccc5)=N[C@@]45CC(=O)CC[C@]35C)[C@@H]1CCC2=O (stereo not given in full) | -17.9% (active) |
| O=[N+]([O-])c1cc(Cl)c(Cl)cc1Cl | 100% and 105% |
| COC(=O)C1=CO[C@@H](C)[C@@H]2CN3CCc4c([nH]c5cc(OC)ccc45)[C@@H]3C[C@H]12 | 99.9% |
| N#CC(N)c1ccccc1 (stereo not given) | 103% |
| CCCCS(=O)(=O)Cl | 112% |
| C=CC1CN2CCC1CC2C(O)c1ccnc2ccccc12 (stereo not given) | 112% |
| CN(C)[C@@H]1C(=O)C(C(N)=O)=C(O)[C@@]2(O)C(=O)C3=C(O)c4c(O)ccc(Cl)c4[C@@](C)(O)[C@H]3C[C@@H]12 | 101% and 97.7% |
| COc1cc2c(cc1OC)-c1c3c(cc4c1[C@@H](C2)N(C)CC4)OCO3 | 35.1% |
| Cc1ccc(C(=O)O[C@H](C(=O)O)[C@H](OC(=O)c2ccc(C)cc2)C(=O)O)cc1 | 105% |
| COc1cc2c(c(OC)c1OC)-c1ccc(O)cc1[C@@H](NC(C)=O)CC2 | 21.9% and 20.7% |
| O=C(Cc1ccccc1)NC(O)C(Cl)(Cl)Cl (stereo not given) | 117% |
| CC(C)COC(=O)Cc1ccccc1 | 107% |
| CC/C(=C(\c1ccc(OCCN2CCOCC2)cc1)c1ccc(OC(=O)Cc2ccccc2)cc1)c1ccc(Cl)cc1 | 99.9% |
| CCCCOC(N)=O | 113% |
| NC(=O)c1c(Br)c(Br)c(Br)c(Br)c1C(=O)O (tested in a mixture with another compound) | 97.5% and 105% |
| CC1(C)C2CCC1(CS(=O)(=O)O)C(=O)C2 (stereo not given) | 99% and 111% |
| CCC(Br)(CC)C(=O)NC(N)=O | 110% |
| O=C(O)C(F)F | 90.4% |

Same assay, conditions: 75 µM

| Structure (SMILES) | growth [%] |
| --- | --- |
| O=C(O)CCCc1ccc(N(CCCl)CCCl)cc1 | 51.3 |
